{"source": "PubChem BioAssay AID1347165", "about": "(National Center for Advancing Translational Sciences (NCATS), 2019)", "note": "Out of some 220,000 compounds screened, about 5,700 (2.6%) were called active. Inconclusive results (about 18%) are left out. The call rests on the fitted dose curve; in most records, active means well fitted inhibition curve with a large enough effect; inconclusive means small, poorly fitted or top-dose-only effect; inactive means no such curve, though single readings can be large or run the other way. Shown is part of a subset that was picked to be rich in actives. Entries that show only a call come without a potency. Potency means the concentration at half of the fitted maximal effect.", "data": [{"biological_target": "Lysine-specific demethylase 5B (Homo sapiens) (UniProt Q9UGL1)", "sequence (Q9UGL1 whole entry, looked up)": "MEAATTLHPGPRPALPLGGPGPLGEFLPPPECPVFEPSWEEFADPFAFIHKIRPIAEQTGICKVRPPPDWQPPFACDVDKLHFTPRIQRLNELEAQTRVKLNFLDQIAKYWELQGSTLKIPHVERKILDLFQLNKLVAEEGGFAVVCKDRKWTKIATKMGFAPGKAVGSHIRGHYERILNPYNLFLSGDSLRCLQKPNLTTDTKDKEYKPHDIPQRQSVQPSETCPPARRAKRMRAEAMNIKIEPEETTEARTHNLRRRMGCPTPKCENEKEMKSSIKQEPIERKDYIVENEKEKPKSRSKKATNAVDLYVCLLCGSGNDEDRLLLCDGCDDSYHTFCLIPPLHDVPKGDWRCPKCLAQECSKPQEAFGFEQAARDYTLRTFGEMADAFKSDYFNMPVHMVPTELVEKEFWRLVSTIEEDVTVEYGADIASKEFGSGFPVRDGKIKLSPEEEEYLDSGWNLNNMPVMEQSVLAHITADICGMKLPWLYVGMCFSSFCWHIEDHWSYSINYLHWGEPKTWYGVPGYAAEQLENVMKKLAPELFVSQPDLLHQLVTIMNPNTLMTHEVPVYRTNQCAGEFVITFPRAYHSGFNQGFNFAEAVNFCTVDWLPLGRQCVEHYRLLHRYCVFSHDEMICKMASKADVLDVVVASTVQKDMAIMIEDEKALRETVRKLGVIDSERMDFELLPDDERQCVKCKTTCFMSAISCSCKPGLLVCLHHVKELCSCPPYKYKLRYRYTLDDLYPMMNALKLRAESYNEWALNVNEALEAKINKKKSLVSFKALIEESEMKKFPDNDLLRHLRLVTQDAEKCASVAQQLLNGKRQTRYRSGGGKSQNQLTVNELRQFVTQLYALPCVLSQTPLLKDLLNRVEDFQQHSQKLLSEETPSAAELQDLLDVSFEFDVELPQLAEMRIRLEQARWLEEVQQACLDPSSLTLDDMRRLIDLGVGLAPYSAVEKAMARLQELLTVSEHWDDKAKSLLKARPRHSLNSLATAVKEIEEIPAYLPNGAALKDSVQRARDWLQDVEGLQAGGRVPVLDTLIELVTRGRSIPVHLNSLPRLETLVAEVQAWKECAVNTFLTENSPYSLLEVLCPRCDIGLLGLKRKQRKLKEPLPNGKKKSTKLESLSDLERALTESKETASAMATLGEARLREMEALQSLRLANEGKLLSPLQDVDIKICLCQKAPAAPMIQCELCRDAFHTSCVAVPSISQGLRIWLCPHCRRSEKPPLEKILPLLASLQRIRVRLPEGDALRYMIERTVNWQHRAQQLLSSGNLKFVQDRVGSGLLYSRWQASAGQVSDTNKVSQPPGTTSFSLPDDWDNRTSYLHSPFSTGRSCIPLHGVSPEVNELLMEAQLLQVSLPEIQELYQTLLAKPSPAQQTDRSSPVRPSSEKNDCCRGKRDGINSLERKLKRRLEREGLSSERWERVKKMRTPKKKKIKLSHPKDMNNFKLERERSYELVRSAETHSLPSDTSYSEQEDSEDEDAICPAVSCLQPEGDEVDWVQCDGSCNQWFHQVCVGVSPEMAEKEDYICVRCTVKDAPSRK", "experiment": "Primary screen for KDM5B Histone Demethylases FDH-coupled qHTS; further: nearly all actives have a fitted effect of over 70% in size", "conditions": "FDH-coupled NADH fluorescence (FDH is formaldehyde dehydrogenase); series mostly up to 57.7 µM", "description": "Assay Submitter (PI): Qin Yan, Ph.D. (Yale University) and Xiaodong Cheng, Ph.D. (MD Anderson) This project was funded as part of the NCI NEXT Program and Chemical Biology Consortium (CBC) The histone demethylases, KDM5A and KDM5B catalyze the demethylation of lysine 4 on histone H3 (H3K4me3/2). They are overexpressed in a variety of cancers and have been implicated in cancer cell growth, metastasis, drug resistance, and tumor growth. KDM5A is amplified and overexpressed in breast and gastric cancer; and is translocated in leukemia. While KDM5B is highly expressed in human mammary tumors and breast cancer cell lines, but not in normal adult breast tissue. Moreover, knockdown of KDM5B leads to upregulation of tumor suppressor genes, including BRCA1. The goal of this project is to employ qHTS to identify selective small molecule inhibitors of KDM5A/B demethylase activity to better understand the role of KDM5 in cancer and to develop novel therapies. We employed an FDH-coupled assay previously reported by Sakurai et al. to monitor in vitro KDM5 demethylase activity. Compounds showing dose response inhibition are re-acquired, validated, and tested for non-specific interference with the formaldehyde dehydrogenase (FDH) counterscreen. True inhibitors are validated using an AlphaLisa secondary screen, which employs an H3K4(me2-1)-specific antibody to monitor demethylation of a biotin-tagged H3K4(me3) peptide substrate. Inhibitors are profiled against KDM4A and KDM6A AlphaLisa counterscreens to determine level of demethylase specificity; and against the TruHits counterscreen to eliminate non-specific inhibitory activity on the AlphaLISA detection method. Selective inhibitors identified from the primary and secondary screening are tested in cells using immunofluorescence to monitor global H3K4 tri-methylation as a measure of KDM5A/B inhibition. Early Translation Branch (ETB) National Center for Advancing Translational Sciences (NCATS), Rockville, MD National Institute of Health (NIH), Bethesda, Maryland [1] Sakurai, M et al. A miniaturized screen for inhibitors of Jumonji histone demethylases. Mol Biosyst. 2010 Feb;6(2):357-64. doi: 10.1039/b912993f. Epub 2009 Oct 8.\nMaterials: 1536-well Black, solid bottom, medium binding assay plate is purchased from Greiner Bio-one. The enzymes (KDM5B) and substrate (H3K4me3/2) are provided by the principal investigators. The buffer for this assay is composed of 50mM HEPES at pH 7.5 with 0.01% Tween-20. FDH coupled Demethylase qHTS protocol: Three microliter enzyme mix (buffer + 200nM KDM5BDeltaAP final concentration) is dispensed into the assay plate using the BioRAPTR Flying Reagent Dispenser (FRD; […]). Compound (at various final concentration) and control solution is pin transferred to the assay plate using the Kalypsys 1536-pin tool apparatus. The assay plate is incubated for 10 min at room temperature followed by addition of 1uL substrate mix (buffer + 100uM ascorbic acid, 50uM ferrous ammonium sulfate, 12.5uM H3K4Me3, 25uM a-ketoglutarate, 0.25 mM NAD+, 0.25 U/mL formaldehyde dehydrogenase using the FRD yielding a total reaction volume of 4 uL. Initial fluorescence (Read1) is detected using the PerkinElmer ViewLux plate reader equipped with 340 nm excitation and 450 nm emission filters. The final fluorescence (Read2) signal is obtained after 30 min of room temperature incubation. Delta RFU is calculated (Read2 - Read1) and is used to generated dose response curves.", "values": [{"smiles": "Cc1ccc(C(=O)NC[C@H]2C[C@@H]3CCN2C[C@@H]3c2cc(-c3ccco3)nc(C)n2)cc1", "Potency": "39.8 µM (active)"}, {"smiles": "CCCS(=O)(=O)N1C[C@@H]2C[C@H](C1)c1ccc(-c3ccccc3C)c(=O)n1C2", "Potency": "39.8 µM (active)"}, {"smiles": "Cc1nc(-c2ccccc2)cc([C@H]2CN3CC[C@H]2C[C@@H]3CNC2CCOCC2)n1", "Potency": "inactive"}, {"smiles": "O=C(COc1ccccc1)N1C[C@@H]2C[C@H](C1)c1c(-c3ccccc3F)ccc(=O)n1C2", "Potency": "inactive"}, {"smiles": "CCCS(=O)(=O)NC[C@H]1C[C@@H]2CCN1C[C@@H]2c1cc(-c2ccccc2)nc(C)n1", "Potency": "inactive"}, {"smiles": "O=C(c1ccncc1)N1C[C@@H]2C[C@H](C1)c1ccc(C3CCCCC3)c(=O)n1C2", "Potency": "inactive"}, {"smiles": "COc1cc2c(cc1Oc1cccc(N(C)C)c1)NC(=O)C21CCN(Cc2ccccn2)CC1", "Potency": "inactive"}, {"smiles": "COc1ccc(-c2cc([C@H]3CN4CC[C@H]3C[C@@H]4COC(=O)NC(C)C)nc(C)n2)cc1", "Potency": "28.2 µM (active)"}, {"smiles": "Cc1ccc(CN2CCC3(CCNCC3)C2)c(O)c1", "Potency": "inactive"}, {"smiles": "COC1CN(c2ccc(C)cc2)C12CCNCC2", "note": "(stereo not given)", "Potency": "inactive"}, {"smiles": "COc1ccc(C(=O)NC[C@H]2C[C@@H]3CCN2C[C@@H]3c2cc(-c3ccccc3)nn2C)cc1", "Potency": "inactive"}, {"smiles": "O=C(Nc1ccc(Cl)cc1)N1C[C@@H]2C[C@H](C1)c1c(-c3ccccc3F)ccc(=O)n1C2", "Potency": "inactive"}, {"smiles": "Cc1ccccc1-c1ccc2n(c1=O)C[C@H]1C[C@@H]2CN(C(=O)CSCC(=O)O)C1", "Potency": "39.8 µM (active)"}, {"smiles": "CN(C)C(=O)Oc1ccc2c(=O)c(-c3ccc(Br)cc3)c(C(F)(F)F)oc2c1", "Potency": "inactive"}, {"smiles": "CC(C)(C)NC(=O)NC(=O)CCl", "Potency": "inactive"}, {"smiles": "Cc1nc(-c2ccc(N(C)C)cc2)cc([C@H]2CN3CC[C@H]2C[C@@H]3CNC(=O)C2CCC2)n1", "Potency": "39.8 µM (active)"}, {"smiles": "O=C(Nc1ccccc1)N1C[C@@H]2C[C@H](C1)c1c(-c3ccc(Cl)cc3)ccc(=O)n1C2", "Potency": "inactive"}, {"smiles": "C=C[C@H]1CN2CC[C@H]1C[C@@H]2CNCc1ccc(C(F)(F)F)cc1", "Potency": "inactive"}, {"smiles": "Cc1ccc(NC(=O)N(Cc2ccc3c(c2)OCO3)C2CCN(Cc3ccccc3)CC2)cc1F", "Potency": "inactive"}, {"smiles": "CC(=O)Nc1ccc(-c2ccc3n(c2=O)C[C@H]2C[C@@H]3CN(C3CCN(C)CC3)C2)cc1", "Potency": "39.8 µM (active)"}, {"smiles": "COc1ccc(/C=C\\[N+](=O)[O-])c(OC)c1", "Potency": "inactive"}, {"smiles": "COc1ccccc1-c1cc([C@H]2CN3CC[C@H]2C[C@@H]3CNC(C)=O)n(C)n1", "Potency": "inactive"}, {"smiles": "COc1ccc(-c2cc([C@H]3CN4CC[C@H]3C[C@@H]4CNC(=O)C3CC3)n(C)n2)cc1OC", "Potency": "inactive"}, {"smiles": "COc1ccc(-c2cc([C@H]3CN4CC[C@H]3C[C@@H]4CNC(=O)C3CCCCC3)n(C)n2)cc1", "Potency": "inactive"}, {"smiles": "CCOC(=O)c1c(C)n(Cc2ccccc2Cl)c2ccc(O)cc12", "Potency": "inactive"}, {"smiles": "Cc1ccc(C(=O)N2[C@H]3CC[C@@H]2c2cnc(-c4ccccc4)nc2C3)c(C)c1", "Potency": "inactive"}, {"smiles": "Cn1nc(-c2cccs2)cc1[C@H]1CN2CC[C@H]1C[C@@H]2CNC(=O)Nc1ccccc1", "Potency": "inactive"}, {"smiles": "Cc1nc(-c2ccc(C(F)(F)F)cc2)cc([C@H]2CN3CC[C@H]2C[C@@H]3CNC(=O)c2ccco2)n1", "Potency": "inactive"}, {"smiles": "COc1ccccc1-c1cc([C@H]2CN3CC[C@H]2C[C@@H]3CNC(=O)c2ccco2)nc(C)n1", "Potency": "31.6 µM (active)"}, {"smiles": "c1ccc(CCN2CCC3(CC2)OCCO3)cc1", "Potency": "inactive"}, {"smiles": "CC1(C)NN1CCCCN1NC1(C)C", "note": "(stereo not given)", "Potency": "inactive"}, {"smiles": "Cc1nc(C)c(C(=O)N2[C@H]3CC[C@@H]2c2cnc(-c4ccccc4)nc2C3)s1", "Potency": "inactive"}, {"smiles": "O=C(Nc1ccc2n(c1=O)C[C@H]1C[C@@H]2CN(C(=O)c2ccccn2)C1)c1ccc(F)cc1", "Potency": "inactive"}, {"smiles": "O=C(NC1CCCCC1)N1C[C@@H]2C[C@H](C1)c1c(-c3ccccc3F)ccc(=O)n1C2", "Potency": "inactive"}, {"smiles": "COc1ccccc1-c1cc([C@H]2CN3CC[C@H]2C[C@@H]3CNC(=O)c2ccco2)n(C)n1", "Potency": "inactive"}]}]}
